Screening data deposited in PubChem by National Center for Advancing Translational Sciences (NCATS).
An excerpt weighted towards active compounds, which were near 7.5% of everything screened.
FLuc counter: firefly luciferase modulation, counter-screen for miR-21 project | P08659 | purified FLuc, Km substrates, luminescence inhibition | hit rate 6.9% among 360,000 | Potency, µM (doses to about 57.5 µM), most hits filed as inhibitors; also: nearly all actives have a fitted effect of over 55% in size
Target sequence (P08659 whole entry, looked up): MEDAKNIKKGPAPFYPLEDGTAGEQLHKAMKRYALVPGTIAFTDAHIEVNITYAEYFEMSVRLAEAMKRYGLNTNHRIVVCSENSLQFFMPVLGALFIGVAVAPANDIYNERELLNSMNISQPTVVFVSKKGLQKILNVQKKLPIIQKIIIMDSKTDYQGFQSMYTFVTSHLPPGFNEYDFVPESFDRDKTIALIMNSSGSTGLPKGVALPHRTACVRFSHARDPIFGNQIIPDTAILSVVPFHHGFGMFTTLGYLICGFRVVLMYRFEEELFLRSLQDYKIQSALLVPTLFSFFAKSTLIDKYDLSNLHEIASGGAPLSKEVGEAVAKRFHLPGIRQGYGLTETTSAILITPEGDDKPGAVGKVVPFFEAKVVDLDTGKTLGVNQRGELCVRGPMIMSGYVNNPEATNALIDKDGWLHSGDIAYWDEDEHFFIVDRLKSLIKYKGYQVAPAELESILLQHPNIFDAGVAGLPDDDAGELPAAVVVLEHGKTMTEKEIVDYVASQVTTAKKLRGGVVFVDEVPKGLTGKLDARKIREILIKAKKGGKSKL
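Purified P. pyralis luciferase (10nM final) with 10uM D-luciferin and 10uM ATP (Km levels) in 50mM Tris acetate pH 7.5, 10mM Mg acetate, 0.01% Tween-20, 0.05% BSA; qHTS 6-point titration, ~60 µM downward; luminescence read.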
KinaseGlo FLuc: counter-screen: inhibitors of Kinase-Glo firefly luciferase; Potency, µM (doses to about 38.3 µM), most hits filed as inhibitors; Kinase-Glo luciferase, ATP luminescence, 8 min; hit rate 0.28% among 200,000; also: nearly all actives have a fitted effect of over 60% in size
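Inhibition of Kinase-Glo luciferase light generation was assessed at 10 uM ATP in pH 7.2 imidazole buffer, with luminescence measured after eight minutes at ambient temperature.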
ELG1 genotoxic: inducers of genotoxicity in HEK293T ELG1-luciferase cells | HEK293T ELG1-luciferase reporter, luminescence, 16 h | Potency, µM (top dose mostly 46 µM), most hits filed as activators | hit rate 1.3% among 330,000 | AID 504466; also: nearly all actives have a fitted effect of over 60% in size
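Luminescence read-out: rising ELG1-luciferase signal, reflecting elevated ELG1 protein under genetic stress, flags genotoxic compounds. Cells were treated for 16 hr at 37 °C before ONE-Glo detection.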
SMN2 splice enh: enhancers of SMN2 splice variant expression | Potency, µM (doses to about 46.1 µM), usual class: activators | hit rate 2.8% among 210,000 | HEK293 SMN2-luciferase splicing reporter, luminescence, 30-36 h; also: nearly all actives have a fitted effect of over 55% in size
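HEK293 cells carry an SMN2 minigene-luciferase reporter in which exon 7 inclusion puts luciferase in frame. Cells were seeded at 2000 cells/well, attached for 10-12 hours, then exposed to compounds for 30-36 hours at 37C before ONE-Glo luminescence.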
Rab9 prom act: Rab9 promoter activation | Huh7 Rab9 promoter-luciferase reporter, luminescence, 24 h | Potency, µM (doses to about 9.22 µM), hits mostly activators | hit rate 2.8% among 320,000 | AID 485297; also: nearly all actives have a fitted effect of over 60% in size
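Using Huh7 cells stably transfected with Rab9 promoter–luciferase, compounds were incubated 24 h at 37 °C, 5% CO2; luciferase luminescence was read 10 min after reagent addition.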
NPC1 prom act: NPC1 promoter activation; Potency, µM (titrated, usually from 9.22 µM), most hits filed as activators; Huh7 NPC1 promoter luciferase reporter, 24 h; AID 485313; hit rate 2.4% among 320,000; also: nearly all actives have a fitted effect of over 60% in size
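Quantitative HTS used a cell-based reporter: Huh7 cells stably bearing the NPC1 promoter upstream of luciferase were treated with compounds for 24 h, and promoter activation was read as luminescence.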
Each line names hits and unclear results; the compound was inactive in the other large screens. Calls follow the shape of the dose curve; as a rule, active = well fitted curve in the direction sought with a large enough effect; inconclusive = small, poorly fitted or top-dose-only effect, or another doubt; inactive = no such curve, though single readings can be large; an effect the other way counts as inactive or inconclusive.

CCOC(=O)CNC(=O)c1ccc2c(c1)OCCO2	FLuc counter 19µM, ELG1 genotoxic inconclusive, Rab9 prom act inconclusive, NPC1 prom act inconclusive
COc1ccc(C2=NOC(C(=O)N3CCCc4ccccc43)C2)cc1 (stereo unspecified)	FLuc counter 13µM
COc1ccccc1C(=O)NCCC(=O)NCC(c1ccccc1)N(C)C (stereo unspecified)	FLuc counter 13µM (no result: KinaseGlo FLuc, SMN2 splice enh)
O=C1ON=C(c2ccc(Cl)cc2)/C1=C/c1ccc(O)cc1	FLuc counter 10.7µM, ELG1 genotoxic inconclusive
CCn1c(C(=O)NCc2ccccc2OC)cc2sccc21	none (no result: KinaseGlo FLuc, ELG1 genotoxic, Rab9 prom act, NPC1 prom act)
CN=C1N[C@H](c2ccccc2)N(c2ccccc2)S1	none (no result: FLuc counter, ELG1 genotoxic, SMN2 splice enh, Rab9 prom act, NPC1 prom act)
CCNC(=O)CCCOc1ccc(Cl)cc1Cl	FLuc counter inconclusive, ELG1 genotoxic inconclusive
Oc1cccc(/C=N/Nc2ncnc3c2ncn3Cc2ccccc2)c1	FLuc counter 13µM
O=C(NNC(=O)C1C2CCC(C2)C1C(=O)O)c1ccc(Br)o1 (stereo unspecified)	none
CCc1ccc(-n2nc(C)c3c(C(=O)Nc4cc(OC)cc(OC)c4)cc(C)nc32)cc1	none (no result: KinaseGlo FLuc, ELG1 genotoxic, SMN2 splice enh, Rab9 prom act, NPC1 prom act)
CC(C)c1cc(C(=O)Nc2cccc(Cl)c2)no1	FLuc counter 0.95µM, ELG1 genotoxic inconclusive, SMN2 splice enh 11µM, Rab9 prom act 0.89µM, NPC1 prom act 0.89µM
CCOc1cc(/C=N/NC(=O)c2nn(C)cc2Br)ccc1OCc1ccccc1Cl	FLuc counter inconclusive
Cc1cccc(Nc2nc(-c3cccs3)cs2)n1	FLuc counter 2.1µM, ELG1 genotoxic inconclusive, SMN2 splice enh 1.4µM, Rab9 prom act 2.5µM, NPC1 prom act inconclusive
Cc1ccc(C(=O)NNC(=O)COc2ccc(Cl)cc2C)o1	FLuc counter 10.7µM (no result: KinaseGlo FLuc, SMN2 splice enh)
O=C(NCc1ccco1)c1ccc2ccccc2c1	FLuc counter 13µM, Rab9 prom act inconclusive, NPC1 prom act inconclusive
CSc1ccc(CNC(=O)CN2C(=O)C3CCCCN3c3ccc(C(=O)N4CCCC4)cc32)cc1 (stereo unspecified)	none (no result: KinaseGlo FLuc, ELG1 genotoxic, SMN2 splice enh, Rab9 prom act, NPC1 prom act)
Cc1ccc(NN=C2c3ccccc3-c3ccccc32)cc1	FLuc counter 15µM, ELG1 genotoxic inconclusive, Rab9 prom act inconclusive, NPC1 prom act inconclusive
CCCCc1ccc(Nc2ncnc3nc[nH]c23)cc1	FLuc counter 10.7µM, ELG1 genotoxic 8.2µM, Rab9 prom act inconclusive, NPC1 prom act inconclusive
Cc1ccc(S(=O)(=O)NCCC(=O)NCC(c2ccco2)N2CCCCC2)cc1C (stereo unspecified)	none (no result: KinaseGlo FLuc, SMN2 splice enh)
Cc1ccc(CSc2nnc(SCC(=O)N/N=C/c3ccccc3OCC(=O)O)s2)cc1	FLuc counter 1.5µM (no result: KinaseGlo FLuc, SMN2 splice enh)
Cc1nc2ccn(Cc3cccs3)c(=O)c2cc1C(=O)N1CCN(c2ccccc2)CC1	none (no result: KinaseGlo FLuc, ELG1 genotoxic, SMN2 splice enh, Rab9 prom act, NPC1 prom act)
COCCNC(=O)CCc1c(C)n(C)c2cc(-c3cc(OC)c(OC)c(OC)c3)nn2c1=O	none (no result: KinaseGlo FLuc, ELG1 genotoxic, SMN2 splice enh, Rab9 prom act, NPC1 prom act)
CC(C)(C)NC(=O)Nc1ccc(Br)cc1	FLuc counter 15µM, ELG1 genotoxic inconclusive, Rab9 prom act 2.5µM, NPC1 prom act inconclusive (no result: KinaseGlo FLuc, SMN2 splice enh)
CC(C)[C@H](NC(=O)c1ccccc1F)C(=O)Nc1ccc2c(c1)OCO2	none (no result: KinaseGlo FLuc, SMN2 splice enh)
COc1ccc(NC(=O)C2CCN(C3=NS(=O)(=O)C(c4ccc(C)c(C)c4)=C3C)CC2)c(OC)c1	none (no result: KinaseGlo FLuc, ELG1 genotoxic, SMN2 splice enh, Rab9 prom act, NPC1 prom act)
O=C(N/N=C/c1ccccc1Cl)c1n[nH]c2c1CCCC2	FLuc counter 0.21µM, KinaseGlo FLuc 3.2µM, ELG1 genotoxic 0.29µM, SMN2 splice enh 0.35µM, Rab9 prom act inconclusive, NPC1 prom act 0.63µM
CCCCOC(=O)c1ccc(NC(=O)CSc2nc3c(c(=O)[nH]2)CCC3)cc1	none (no result: KinaseGlo FLuc, ELG1 genotoxic, SMN2 splice enh, Rab9 prom act, NPC1 prom act)
CSc1nncc(-c2ccccc2)n1	none
O=C(OCc1ccc([N+](=O)[O-])cc1)c1cc(=O)c2ccccc2o1	none (no result: KinaseGlo FLuc, SMN2 splice enh)
CCOC(=O)c1c(C)[nH]c(C)c1S(=O)(=O)N1CCOCC1	none (no result: KinaseGlo FLuc, SMN2 splice enh)
COC(=O)CCCNC(=O)c1ccc2oc(CCCc3ccccc3)nc2c1	FLuc counter inconclusive, Rab9 prom act inconclusive (no result: KinaseGlo FLuc, SMN2 splice enh)
COc1ccc(-c2cc(C(=O)N3CCCc4ccccc43)no2)cc1	FLuc counter 6µM, Rab9 prom act inconclusive, NPC1 prom act inconclusive
CCn1nc(C)c(Br)c1-c1nc(CS(=O)(=O)c2ccc(F)cc2)no1	none (no result: KinaseGlo FLuc, SMN2 splice enh)
CCCOc1ccc(C2C(=O)N(C3CCCCCC3)CC(=O)N2CCC)cc1OC (stereo unspecified)	none (no result: KinaseGlo FLuc, ELG1 genotoxic, SMN2 splice enh, Rab9 prom act, NPC1 prom act)
